The record followed here is article PMC4336329 (PLoS ONE, 2015).

Among all 310,000 compounds or so, about 14,000 (4.5%) showed an effect of 50% or more. Effects have a minus sign here. The full list was thinned out, with strong results kept by preference.
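Also: peak tail current of the secondary pulse compared with the same well before compound.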

Sequence of human ether-à-go-go-related gene (hERG) potassium channel (Q12809 whole entry, looked up): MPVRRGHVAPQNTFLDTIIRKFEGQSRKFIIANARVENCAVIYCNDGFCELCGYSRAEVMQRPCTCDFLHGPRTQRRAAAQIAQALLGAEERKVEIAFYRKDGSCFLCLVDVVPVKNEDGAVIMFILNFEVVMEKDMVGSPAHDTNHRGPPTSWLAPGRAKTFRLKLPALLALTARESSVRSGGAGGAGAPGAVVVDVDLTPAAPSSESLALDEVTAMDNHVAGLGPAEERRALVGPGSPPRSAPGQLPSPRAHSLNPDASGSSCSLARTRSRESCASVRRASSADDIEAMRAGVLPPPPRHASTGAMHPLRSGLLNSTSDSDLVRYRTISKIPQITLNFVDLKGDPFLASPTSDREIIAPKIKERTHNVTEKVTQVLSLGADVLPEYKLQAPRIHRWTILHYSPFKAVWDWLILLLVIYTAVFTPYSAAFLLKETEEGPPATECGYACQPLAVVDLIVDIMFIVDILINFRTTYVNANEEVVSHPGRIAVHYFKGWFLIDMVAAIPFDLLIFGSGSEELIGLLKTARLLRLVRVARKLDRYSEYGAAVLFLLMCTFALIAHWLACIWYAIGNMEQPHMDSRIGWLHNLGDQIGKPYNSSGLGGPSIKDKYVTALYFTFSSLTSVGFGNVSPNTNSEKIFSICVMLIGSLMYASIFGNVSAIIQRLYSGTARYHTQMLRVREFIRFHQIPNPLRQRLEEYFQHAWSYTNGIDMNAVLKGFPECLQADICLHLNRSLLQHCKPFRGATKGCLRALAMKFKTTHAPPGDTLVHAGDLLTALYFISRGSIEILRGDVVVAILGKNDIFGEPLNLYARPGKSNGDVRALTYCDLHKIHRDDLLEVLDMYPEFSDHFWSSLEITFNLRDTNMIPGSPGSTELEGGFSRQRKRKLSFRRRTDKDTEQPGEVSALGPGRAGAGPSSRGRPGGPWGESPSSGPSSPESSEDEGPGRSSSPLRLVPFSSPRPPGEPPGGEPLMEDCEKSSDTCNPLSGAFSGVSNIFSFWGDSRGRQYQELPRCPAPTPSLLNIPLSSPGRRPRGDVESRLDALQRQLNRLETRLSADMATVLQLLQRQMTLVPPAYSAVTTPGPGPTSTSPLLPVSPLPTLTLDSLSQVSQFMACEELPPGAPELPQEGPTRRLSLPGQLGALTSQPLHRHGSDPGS

This test addresses human ether-à-go-go-related gene (hERG) potassium channel (human, UniProt Q12809). Put plainly: primary screen, population patch clamp on CHO cells stably expressing hERG; higher = less effect of the substance.
Consider `O=C(NCc1ccco1)c1cc2nc(-c3cccs3)cc(C(F)(F)F)n2n1`, for which the “hERG current change (%, negative = inhibition) at 10uM” value is given as -17.6%.
Turning to `CC(C(=O)N1CCN(c2ccccc2)CC1)c1ccc([N+](=O)[O-])cc1` (centres unmarked), the “hERG current change (%, negative = inhibition) at 10uM” value is -42.7%.
Regarding `Cc1ccc(C(=O)N/C(=C/c2ccco2)C(=O)O)cc1`, the “hERG current change (%, negative = inhibition) at 10uM” value is on record as -3.15%.
Next, `Cc1ccc(OCC(O)CNC2CCCC2)c(C)c1.Cl` (centres unmarked): 7.48%.
Next, `CC(=O)c1cccc(N(C(=O)c2csnn2)C(C(=O)NC2CCCC2)c2ccccc2)c1` (centres unmarked): -18.5%.
For the molecule `O=C(NCc1nnc(SC/C=C/c2ccccc2)o1)c1ccco1`, the “hERG current change (%, negative = inhibition) at 10uM” value is recorded as -5.97%.
For `CCCCc1cc(=O)oc2cc(OC(C)C(=O)NCc3ccccn3)c(Cl)cc12` (centres unmarked) the value was -13.6%; for `CC(O)c1ccc2c(c1)OCCOCCN(C)CCOCCO2` (centres unmarked), -1.64%; for `COc1ccc(CN2CN(c3ccc(Cl)cc3)C(=O)N(n3cnnc3)C2)cc1`, -38.6%.
Next, `Cn1nccc1C(=O)Nc1ccn(C23CC4CC(CC(C4)C2)C3)n1`: -11.6%; `COc1ccc(NC(=O)c2ccccc2CC[N+](=O)[O-])cc1`: 9.51%; `CCOC(=O)N1CCN(CC(=O)Nc2ccc(C)cc2)CC1`: -63.2%.
Take `COc1ccc(C(=O)N2CCN(CCNC(=O)C(=O)Nc3ccc(F)cc3)CC2)cc1`: the “hERG current change (%, negative = inhibition) at 10uM” value was -69.6%.
Consider `COc1ncnc2c1ncn2CC1COC(C)(C)O1` (centres unmarked), for which the “hERG current change (%, negative = inhibition) at 10uM” value is given as 15.9%.
Next, `O=C(CN1CCC(c2nc3ccccc3[nH]2)CC1)NCc1ccc2c(c1)OCO2`: -84.3%; `CC(C)N1C(=O)CC(Nc2ccc(N3CCOCC3)cc2)C1=O` (centres unmarked): 2.64%.
Next, `Cc1c(C(=O)OCC(=O)N(C)CC(=O)Nc2ccc(F)cc2)oc2ccccc12`: 14.3%; `COc1ccc(NC(=O)c2ccc(CN3CCN(c4ccccc4)CC3)cc2)cc1`: -9.47%; `CC(=O)c1ccc(OCC(=O)NCC2(N3CCCCC3)CCCCC2)cc1`: 4.71%.
As to `Cc1ccc(NC(=O)c2ccco2)c(NC(=O)c2ccccc2C)c1`, the “hERG current change (%, negative = inhibition) at 10uM” value turned out to be 17.9%.
For `COc1cccc(N2C(=O)CC(N3CCN(C(=O)c4ccco4)CC3)C2=O)c1` (centres unmarked) the value was 9.29%.
For `O=C1/C(=C/c2cccnc2)CC/C1=C\c1cccnc1` the value was -24.5%; for `O=C(c1cn(-c2ccccc2)nc1-c1cccnc1)N1CCN(S(=O)(=O)c2cccc(F)c2)CC1`, -13.6%.
Next, `CC(C)N(Cc1nccn1C)C(=O)c1cc(COc2ccc(-n3cncn3)cc2)on1`: -51.5%; `Cc1cc(C)n(-c2nnc(N3CCN(c4ccccc4)CC3)nn2)n1`: -16%; `COc1ccc(/C=C/c2nc(-c3ccccc3O)n[nH]2)cc1OC`: 12.1%.
As to `Fc1cc(F)c2nc(Nc3nc4cc5c(cc4s3)OCO5)sc2c1`, the “hERG current change (%, negative = inhibition) at 10uM” value is recorded as 15.2%.
For `CC(=O)c1ccc(NC(=O)C2CC(c3ccc(F)cc3)=NO2)cc1` (centres unmarked) the value was -6.78%; for `COc1ccc(/C=C/CN2CCC(n3nccc3NC(=O)C3CCCC3)CC2)cc1`, -88.6%.
Next, `NC(=O)c1ccsc1NC(=O)CCS(=O)(=O)c1ccc(F)cc1`: -2.69%; `O=C(c1c(F)cccc1F)N1CCCC(c2nc(-c3ccc(F)cc3)no2)C1` (centres unmarked): -6.69%.
For `CCN1CCc2c(sc(NC(=O)c3ccc(S(=O)(=O)N4CCOCC4)cc3)c2C(N)=O)C1` the value was -21.9%; for `C=CCNC(=O)c1cc(-c2ccc(Br)cc2)on1`, 1.88%; for `O=C(Nc1cccc(O)c1)c1noc2c1CCCCC2`, -8.56%.
Consider `CC(C)(C)c1ccc(C(=O)NNC(=O)C(=O)N2CCCCC2)cc1`, for which the “hERG current change (%, negative = inhibition) at 10uM” value is listed as 14.3%.
Next, `CC(=O)NC(CC(=O)Nc1nc(C)cs1)c1ccccc1` (centres unmarked): 14.1%; `CCc1ccc(CN2CCC(n3nccc3NC(=O)C3CCCC3)CC2)cc1`: -76.3%.
Next, `CCCN1CCC(=NNC(=O)CSc2cc(C)c(Br)cc2C)CC1`: -28%; `Cc1ccc(C(=O)OCC(=O)N2CCOCC2)cc1`: 15.6%.
Next, `Cc1cc(C)n(-c2nc(NCCCN(C)C)c3c4c(sc3n2)COC(C)(C)C4)n1`: -14.1%.
For the molecule `Cn1c(=O)cc(SCC(=O)NCCCN2CCOCC2)c2ccc(Cl)cc21`, the “hERG current change (%, negative = inhibition) at 10uM” value is -3.15%.
For `Cc1cccc(-c2noc(-c3ccc4c(c3)OCO4)n2)c1` the value was 7.53%.
In the case of `Cl.Clc1ccc(CN2C3=NCCN3c3ccccc32)cc1`, the “hERG current change (%, negative = inhibition) at 10uM” value is reported as -69.5%.
Turning to `Cc1c(NC(=O)C(C)n2cc([N+](=O)[O-])cn2)c(=O)n(-c2ccccc2)n1C` (centres unmarked), the “hERG current change (%, negative = inhibition) at 10uM” value is on record as 19.4%.
Next, `COc1ccc(CSC2=NCCN2)cc1Cl.Cl`: -18.2%.
For the molecule `CN(C)CCCN(C(=O)c1ccc(S(=O)(=O)N2CCc3ccccc32)cc1)c1nc2ccc(Cl)cc2s1.Cl`, the “hERG current change (%, negative = inhibition) at 10uM” value amounted to 10.5%.
For `COc1cc(C(=O)OC(C)C(=O)Nc2ccc3c(c2)OCO3)ccc1OCc1c(C)noc1C` (centres unmarked) the value was 15.8%.
Next, `O=C(/C=C/c1ccccc1)NC1CC2CCCC(C1)N2Cc1ccccc1` (centres unmarked): -69.7%; `CCOc1ccc(C(=O)CCC(=O)Nc2ncccc2O)cc1`: 5.51%.
For `Cc1ccc(S(=O)(=O)N2CCN(S(=O)(=O)c3ccc(C)cc3)C2)cc1`, the “hERG current change (%, negative = inhibition) at 10uM” value was -24.9%.
Next, `COc1cc(/C=C/C(=O)O)ccc1OS(=O)(=O)c1c(C)cc(C)cc1C`: -43.2%.
`COCCn1c(SCCN2CCCCC2)nc2ccccc2c1=O`: the “hERG current change (%, negative = inhibition) at 10uM” value is -78.4%.
For `COCC(=O)N(C)c1nnc(-c2ccc([N+](=O)[O-])cc2)s1` the value was 6.65%; for `COc1ccccc1OCC(O)Cn1c(=N)n(Cc2ccccc2)c2ccccc21.Cl` (centres unmarked), -71%; for `Cc1ccc(-n2c(SCC(=O)N3CCCC3)nc3c(c2=O)SCC3)cc1`, 5.3%.
In the case of `O=[N+]([O-])c1ccc2c(c1)nc1n2CCN(c2ccccc2)C1`, the “hERG current change (%, negative = inhibition) at 10uM” value was -26.1%.
Next, `Cc1ccccc1CN1CCN(C(=O)c2cc(-c3ccncc3)nc3ccccc23)CC1`: -76.7%; `Cc1cc(=O)n2nc(N3CCC(C(=O)N4CCN(c5ccccc5)CC4)CC3)sc2n1`: -11.9%; `CCOc1ccccc1CN1CCN(Cc2ccc(C)o2)CC1CCO` (centres unmarked): -37.9%.
For `CCCN(Cc1nnc(-c2ccccc2Cl)o1)C(=O)c1cccc(S(=O)(=O)N2CCOCC2)c1` the value was -6.05%.
On to `O=C(NCCc1ccccc1)C1(S(=O)(=O)c2ccc(Cl)cc2)CC1`, for which the “hERG current change (%, negative = inhibition) at 10uM” value is 6.29%.
Next, `Cc1csc(NC(=O)CN2CCCCCC2)n1.O=C(O)C(=O)O`: 14.3%.
With `COc1ccc(-c2cc(-c3ccc(O)cc3)nc(N)c2C#N)cc1`, the “hERG current change (%, negative = inhibition) at 10uM” value is listed as 3.91%.
For `CN1CCN(CCCNC(=O)Cn2ncc3c4ccccc4n(C)c3c2=O)CC1` the value was 12%; for `COC(=O)c1ccccc1OCC(=O)N1CCN(c2ccc(F)cc2)CC1`, -44.9%.
Next, `C=CCn1c(=N)n(CC(O)COc2ccccc2OC)c2ccccc21.Cl` (centres unmarked): -67%.
Next, `COCC1CCN(Cc2cn[nH]c2-c2cc3ccccc3o2)C1` (centres unmarked): -33.7%.
For `CCN(CC)S(=O)(=O)c1ccc(OC)c(NC(=O)CSc2ccccc2)c1`, the “hERG current change (%, negative = inhibition) at 10uM” value is -72.9%.
Next, `O=C(NCc1ccco1)C12CN(Cc3ccccc3)CC1C(c1ccc([N+](=O)[O-])cc1)=NO2` (centres unmarked): -70.8%; `Cc1ccc(OCC(=O)N(C)CC(=O)Nc2ccc(Cl)c(C(F)(F)F)c2)c([N+](=O)[O-])n1`: -54.8%; `CN(/N=C/c1ccco1)C1=NS(=O)(=O)c2ccccc21`: 4.85%.
Next, `Cc1nc(C)n(CC(O)COc2ccc(C(=O)c3ccccc3)cc2)n1` (centres unmarked): -6.4%; `C[C@H]1CN=C(Nc2ccccc2)N1CCc1ccc(F)cc1`: -46.3%.
For `c1ccc(CCc2cn(C[C@H]3CC[C@@H]([C@@H]4CC[C@H](Cn5cc(CCc6ccccc6)nn5)O4)O3)nn2)cc1` the value was -38.2%; for `COc1cc(NC(=O)c2ccccc2C)c(OC)cc1NC(=O)CN1CCOCC1`, -7.78%.
Turning to `CCN1CCN(C(C)C(=O)Nc2c(C)n(C)n(-c3ccccc3)c2=O)CC1.O=C(O)C(=O)O` (centres unmarked), the “hERG current change (%, negative = inhibition) at 10uM” value was 18.6%.
For `C[C@@H](C(=O)O)[C@H]1C[C@]1(C)[C@H](NC(=O)OCc1ccccc1)c1ccccc1` the value was 4.41%.
Next, `Cc1ccc(CN2C3=NCCN3c3ccccc32)cc1.Cl`: -68.3%.
For `CCCc1c(C(=O)N/N=C/c2ccccc2OCc2ccc(F)cc2)nnn1-c1nonc1N` the value was 18.6%; for `CCCC/C(C)=N\NC(=O)CNS(=O)(=O)c1ccc([N+](=O)[O-])cc1`, -2.14%.
Consider `O=C(c1ccc2c(c1)OCO2)C1CCCN(Cc2ccccc2OC(F)F)C1` (centres unmarked), for which the “hERG current change (%, negative = inhibition) at 10uM” value is reported as -58.8%.
With `CCCCCc1cc(=O)oc2c(C(CCN(CC)CC)c3ccc(N(C)C)cc3)c(OC)cc(OC)c12` (centres unmarked), the “hERG current change (%, negative = inhibition) at 10uM” value is listed as -33.6%.
For `CCN(CC)C(=O)C(C(=O)c1cccc([N+](=O)[O-])c1)n1cc(Cl)ccc1=O` (centres unmarked) the value was 24.8%.
